# TDP1 cell noCPT: qHTS for Inhibitors of human tyrosyl-DNA phosphodiesterase 1 (TDP1): qHTS in cells in absence of CPT; DT40 Tdp1-/- hTDP1 cells, no CPT, ATP luminescence, 48 h; Potency, µM (series often up to 46.2 µM), most hits filed as inhibitors; actives 15% (n = 420,000); note: nearly all actives have a fitted effect of over 55% in size
#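 Readout: luminescence from CellTiter-Glo after 30 min in the dark at RT. Cells: DT40 Tdp1-/- with stable hTDP1, 400/well. Exposure: compounds alone, ≥48 hr, 37 °C.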
# TDP1 cell CPT: qHTS for Inhibitors of human tyrosyl-DNA phosphodiesterase 1 (TDP1): qHTS in cells in presence of CPT | chicken DT40 Tdp1-/-;hTDP1 cells + 20 nM CPT, ATP luminescence, 48 h | Potency, µM (titrated, usually from 46.2 µM), hits mostly inhibitors | actives 12% (n = 420,000) | AID 686979, 2013; note: nearly all actives have a fitted effect of over 55% in size
#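 Chicken DT40 Tdp1-/- cells complemented with human TDP1, 400 cells/well, exposed to compounds plus 20 nM camptothecin for at least 48 h at 37 C; viability read as ATP content by CellTiter-Glo luminescence.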
# uPA surface inh: qHTS for Inhibitors of Cell Surface uPA Generation. actives 0.31% (n = 330,000). cell surface uPA generation assay, qHTS. Potency, µM (series often up to 38.3 µM), usual class: inhibitors; active = well fitted inhibition curve with a large enough effect; inconclusive = small, poorly fitted or top-dose-only effect; inactive = no such curve, though single readings can be large or run the other way; tested in mouse RAW 264.7 cells; note: nearly all actives have a fitted effect of over 55% in size
# miR-21 act: qHTS Assay for Modulators of miRNAs and/orActivators of miR-21 | Potency, µM (top dose mostly 38.3 µM), actives largely listed as activators | 340,000 tested, under 10 active | AID 2288, 2010 | HeLa miR-21 FLuc reporter, luciferase, 48 h;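 note: miR-21 action dims this reporter so a rising signal means less miR-21 action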
#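 Compounds were titrated across several concentrations (up to approximately 40 uM) and incubated 48 hours with HeLa miR-21-FLuc reporter cells (miR-21 target sequence downstream of FLuc, endogenous miR-21). Readout was firefly luciferase luminescence after lytic detection reagent.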
# TDP1 inh: qHTS Assay for Inhibitors of Tyrosyl-DNA Phosphodiesterase (TDP1); Tyrosyl-DNA phosphodiesterase 1 (Homo sapiens), Q9NUW8; AID 485290, 2010; recombinant TDP1, AlphaScreen DNA substrate cleavage; actives 0.28% (n = 350,000); Potency, µM (titrated, usually from 130 µM), most hits filed as inhibitors; note: nearly all actives have a fitted effect of over 40% in size
# Target sequence (Q9NUW8 whole entry, looked up): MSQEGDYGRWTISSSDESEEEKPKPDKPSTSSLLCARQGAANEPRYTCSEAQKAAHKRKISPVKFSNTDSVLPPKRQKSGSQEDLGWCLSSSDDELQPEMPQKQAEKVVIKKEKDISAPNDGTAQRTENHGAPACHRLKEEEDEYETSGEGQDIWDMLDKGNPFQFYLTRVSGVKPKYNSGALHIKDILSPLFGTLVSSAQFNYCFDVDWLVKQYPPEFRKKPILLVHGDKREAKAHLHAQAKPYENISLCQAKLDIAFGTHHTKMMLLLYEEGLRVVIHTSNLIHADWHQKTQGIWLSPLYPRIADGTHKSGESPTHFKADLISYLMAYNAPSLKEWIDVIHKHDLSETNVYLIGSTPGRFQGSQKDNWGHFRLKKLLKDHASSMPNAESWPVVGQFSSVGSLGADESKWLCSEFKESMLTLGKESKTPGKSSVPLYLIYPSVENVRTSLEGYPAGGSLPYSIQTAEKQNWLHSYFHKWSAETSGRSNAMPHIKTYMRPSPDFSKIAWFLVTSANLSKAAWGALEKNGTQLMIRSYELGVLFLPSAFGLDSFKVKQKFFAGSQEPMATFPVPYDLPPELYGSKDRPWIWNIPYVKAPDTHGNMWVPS
#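 Steps: enzyme plus compound, 15 min RT; add biotin/phosphotyrosine-FITC oligonucleotide (15 nM final), react 5 min; add donor/acceptor beads (10 ug/ml final), 10 min; read AlphaScreen. Tdp1 at 1 nM final.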
# Numbers stand for hits; 0 = inactive; ? = inconclusive; - = no result shown; [ ] = dose if it differs, or a comment. In the library only some 16% were active in any assay of this set; here they are far more common. Unless noted, calls come from the whole dose curve; as a rule, active = well fitted curve in the direction sought with a large enough effect; inconclusive = small, poorly fitted or top-dose-only effect, or another doubt; inactive = no such curve, though single readings can be large; an effect the other way counts as inactive or inconclusive.
SMILES,TDP1 cell noCPT,TDP1 cell CPT,uPA surface inh,miR-21 act,TDP1 inh
COc1cccc(C(C(=O)NC2CCCC2)N(C(=O)c2ccco2)c2ccc(-n3cnnn3)c(C)c2)c1OC (stereo not given),2.91µM,?,0,0,0
CN1CCC2(CC1)C1CN(C)CC=C1C(C#N)=C(N)C2(C#N)C#N (stereo not given),0,?,0,0,0
OC(c1ccc(F)c(F)c1)c1nc(-c2ccc(Cl)cc2)cs1 (stereo not given),16.4µM,?,-,-,-
O=C(CCNC(=O)c1ccc([N+](=O)[O-])cc1)Nc1ccc(F)cc1F,0,0,0,0,-
CC(=O)NCCc1ccc(C(=O)COC(=O)c2cccs2)cc1,0,0,-,-,-
c1ccc(-c2ccccc2OCCOCCN2CCCCC2)cc1,?,23µM,0,0,0
O=C(Nc1nc2c(s1)CCCC2)c1ccc(Br)s1,29µM,16µM,-,0,0
C=CCn1c(=O)c2c3c(sc2n2c(Nc4ccc(C(=O)OCC)cc4)nnc12)CCCC3,12µM,13µM,0,0,0
O=C(CN1C(=O)NC2(CCCCCC2)C1=O)Nc1ccc2c(c1)CCC2,11.6µM,?,0,0,0
Cc1ccc(NC(=O)c2sccc2-n2cccc2)c(C)c1,?,21µM,0,0,0
CC(=O)N1CCc2cc(CNC(=O)Nc3cc(Cl)ccc3C)ccc21,0,0,-,0,0
CCN(CC)C(=O)CSc1nnc(-c2cccs2)n1Cc1ccco1,0,0,0,0,0
COc1ccc(-c2cc(C(F)F)n3ncc(C(=O)n4ccnc4C)c3n2)cc1,18µM,15µM,0,0,0
CCc1ccc(C(O)c2ncc(-c3cccc(C(F)(F)F)c3)[nH]2)cc1 (stereo not given),23µM,?,-,-,-
COc1ccc(OC)c(-c2cc(C(=O)Nc3ccc(C)c(C)c3)no2)c1,18µM,?,-,0,0
COc1cc(NC(=O)c2ccc(Cl)cc2)c(OC)cc1NC(=O)CN1CCOCC1,?,?,0,0,0
CC1CC(C)CN(C(C(=O)NC2CCCCC2)c2cc3ccccc3o2)C1 (stereo not given),26µM,?,-,-,-
Cc1ccc(S(=O)(=O)Nc2cc(Cl)c3oc4c(c3c2)CCCC4)cc1,13µM,?,-,0,0[12.3 µM]
O=C(CN1C(=O)/C(=C/c2ccc(F)cc2)SC1=S)NC1C=CS(=O)(=O)C1 (stereo not given),?,?,0,0,0
O=C(CCn1ccc2ccccc21)Nc1ccc(N2CCOCC2)cc1,0,0,0,0,0
OCCNc1nc(-c2cccs2)nc2ccccc12,0,0,-,-,0
NC(=S)NNc1ccnc2cc(Cl)ccc12,?,0,0,0,0
Cc1ccc2c(C(=O)CN3CCSCC3)c(C)[nH]c2c1,?,16µM,0,0,0
O=C(CCn1cccn1)Nc1ccc2c(c1)OCCO2,0,0,0,0,0
CC1CCCN(S(=O)(=O)c2ccc(S(=O)(=O)N3CCCC3)cc2)C1 (stereo not given),0,0,0,0,-
SMILES,TDP1 cell noCPT,TDP1 cell CPT,uPA surface inh,miR-21 act,TDP1 inh
O=C(c1ccc2c(c1)N(Cc1ccccc1F)C(=O)c1ccccc1S2(=O)=O)N1CCN(c2ccccc2F)CC1,?,?,-,0,0
CCOC(=O)C(Cc1ccccc1)(Cc1ccccc1)C(C)=O,0,0,0,0,-
COC(=O)c1nn(-c2ccc(OC)cc2)c(=O)c2c(N)sc(C)c12,16µM,23µM,0,0,0
COc1cccc(C(=O)NNC(=S)NC2CCCCC2)c1,?,16.4µM,0,0,0
CN(N)c1ccc2c(C(F)(F)F)cc(C(F)(F)F)nc2n1,?,?,0,0,0
Cc1ccc2nc(NCc3ccccc3Cl)c3nnnn3c2c1,10µM,?,-,0,0
COc1ccc(N=Nc2nc(-c3ccccc3)c(-c3ccccc3)[nH]2)cc1,16.4µM,?,0,0,0
OC(c1ccc(F)c(F)c1)c1nc(-c2ccc(F)c(Cl)c2)cs1 (stereo not given),0,?,-,-,-
Cc1nc(N2CCN(c3ccccc3)CC2)c2c3c(sc2n1)CCC3,-,-,-,0,0
CCCOc1ccc(CNC(=O)c2oc3ccc4c(c3c2C)C(=O)CC(C)(CC)O4)cc1 (stereo not given),16.4µM,16.4µM,-,0,0
CCCC1=Nc2cc(C(=O)NCCOC)ccc2Sc2ccccc21,0.581µM,?,-,0,0
COc1cccc(-c2nc(NCCNC(C)=O)c3ccccc3n2)c1,0,0,-,-,-
CCN(CC)S(=O)(=O)c1ccc(C(=O)NCCSc2c[nH]c3ccccc23)cc1,?,21µM,0,0,0
COc1cccc2sc3cc(C#Cc4ccccn4)ccc3c(=O)c12,16µM,18µM,0,-,45µM
O=C(/C=C/c1ccccc1)NNC(=O)c1ccco1,0,0,0,0,0
CC(Sc1ncnc2sc(-c3ccccc3)cc12)C(=O)NCC1CCCO1 (stereo not given),23µM,?,?,-,-
CC(=O)c1ccc(S(=O)(=O)Nc2ccc(Cl)c(S(=O)(=O)N3CCCC3)c2)cc1,0,0,0,-,0
CN(CC(=O)Nc1ccc(F)cc1)C(=O)CN1C(=O)NC2(CCCC2)C1=O,?,0,0,-,0
CCCCC(=O)OCC(=O)[C@]1(O)Cc2c(O)c3c(c(O)c2[C@H](OC2CC(NC(=O)C(F)(F)F)C(O)C(C)O2)C1)C(=O)c1c(OC)cccc1C3=O (stereo not given in full),-,-,-,-,0
CCOc1ccc(C(=O)Nc2cccc(-c3ccc(N4CCOCC4)nn3)c2)cc1OCC,10µM,?,0,-,-
Cc1cc(C(=O)N/N=C/c2ccc(N(C)C)cc2)c2ccccc2n1,4.1µM,2.9µM,0,0,0
Cc1ccc(C)c(OCCCC(=O)Nc2ccccc2C(N)=O)c1,16µM,?,0,0,0
O=C(Nc1ccc2c(c1)CCCN2C(=O)c1cccs1)c1cccc(F)c1,?,?,0,0,0
COc1ccc(C(c2nnnn2Cc2ccccc2)N2CCN(C/C=C/c3ccccc3)CC2)cc1 (stereo not given),14.6µM,?,-,-,-
COc1ccc(-n2c(=O)c(CCc3ccccc3)nc3cncnc32)cc1,0,0,-,-,-
O=C(NC1CCCCC1)C(c1ccc2ncccc2c1)N(Cc1ccc2c(c1)OCO2)C(=O)c1cccs1 (stereo not given),?,18µM,0,0,0

# Screening results deposited in PubChem by National Center for Advancing Translational Sciences (NCATS).
